Consider 42 molecules from PMC4336329 (PLoS ONE, 2015).

SMILES strings stand for the structures. Among all 310,000 compounds or so, about 2,200 (0.71%) showed an effect of 50% or more. Effects have a minus sign here. The sample holds strong results, similar compounds and a random draw of the others, so the mix is not that of the screen.

The target of this test is human ether-à-go-go-related gene (hERG) potassium channel (human, UniProt Q12809). The experiment in a line: primary screen, population patch clamp on CHO cells stably expressing hERG; higher = less effect of the substance.
Sequence of human ether-à-go-go-related gene (hERG) potassium channel (Q12809 whole entry, looked up): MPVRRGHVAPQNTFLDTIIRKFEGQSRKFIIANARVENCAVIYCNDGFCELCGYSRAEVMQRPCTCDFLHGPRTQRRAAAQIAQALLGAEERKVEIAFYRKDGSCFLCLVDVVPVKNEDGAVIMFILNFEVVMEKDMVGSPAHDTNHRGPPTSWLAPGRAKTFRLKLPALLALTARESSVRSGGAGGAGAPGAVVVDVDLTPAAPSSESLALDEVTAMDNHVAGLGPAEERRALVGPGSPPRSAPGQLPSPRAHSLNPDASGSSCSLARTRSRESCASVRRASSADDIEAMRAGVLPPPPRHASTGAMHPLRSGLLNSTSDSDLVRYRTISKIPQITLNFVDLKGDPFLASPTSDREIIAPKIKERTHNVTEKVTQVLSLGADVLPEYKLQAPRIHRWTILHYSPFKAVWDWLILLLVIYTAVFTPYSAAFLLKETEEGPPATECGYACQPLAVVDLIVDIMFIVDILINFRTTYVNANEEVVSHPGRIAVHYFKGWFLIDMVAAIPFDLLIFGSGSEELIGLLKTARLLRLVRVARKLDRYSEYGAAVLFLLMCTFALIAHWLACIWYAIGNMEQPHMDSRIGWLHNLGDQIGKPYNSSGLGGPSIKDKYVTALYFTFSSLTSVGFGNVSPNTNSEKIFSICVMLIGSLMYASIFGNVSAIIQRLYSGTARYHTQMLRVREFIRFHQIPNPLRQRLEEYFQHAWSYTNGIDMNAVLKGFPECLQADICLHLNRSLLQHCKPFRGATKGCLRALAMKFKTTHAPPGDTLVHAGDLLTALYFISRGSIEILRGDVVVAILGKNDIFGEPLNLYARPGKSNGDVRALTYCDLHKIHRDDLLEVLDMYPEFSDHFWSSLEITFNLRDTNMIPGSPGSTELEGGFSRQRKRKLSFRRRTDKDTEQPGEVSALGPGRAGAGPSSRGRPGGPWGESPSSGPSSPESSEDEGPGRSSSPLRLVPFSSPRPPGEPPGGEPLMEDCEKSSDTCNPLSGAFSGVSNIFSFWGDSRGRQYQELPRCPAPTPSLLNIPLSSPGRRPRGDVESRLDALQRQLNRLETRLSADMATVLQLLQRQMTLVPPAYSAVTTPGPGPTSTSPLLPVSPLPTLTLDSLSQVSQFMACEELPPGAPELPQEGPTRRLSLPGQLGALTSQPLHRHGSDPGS
As for `CN(CCC#N)C(=O)COc1ccc(Br)cc1Cl`, the “hERG current change (%, negative = inhibition) at 1uM” value amounted to 3.5%. For the molecule `COCCn1c(=O)c2c(nc3n2CC(C)CN3CCc2ccccc2)n(C)c1=O` (stereo not drawn), the “hERG current change (%, negative = inhibition) at 1uM” value is -9.39%. For `CC(C)C(=O)N1CCN(c2nc(-c3ccc(Cl)cc3)cs2)CC1`, the “hERG current change (%, negative = inhibition) at 1uM” value is on record as -69.6%. With `O=C(O)Cn1c(=O)c2c(c3ccccc31)CCC2`, the “hERG current change (%, negative = inhibition) at 1uM” value was 11.5%. As for `CSC1=NC2(CC(c3ccccc3)Oc3cc(O)ccc32)CC(C)(C)N1` (stereo not drawn), the “hERG current change (%, negative = inhibition) at 1uM” value is given as -68.8%. Turning to `CC1CCN(CCc2nc3cc(NC(=O)COc4ccc([N+](=O)[O-])cc4)ccc3n2C)CC1`, the “hERG current change (%, negative = inhibition) at 1uM” value stood at -2.45%. For `O=C(Cc1ccc(F)cc1)N1CCN(c2ccc([N+](=O)[O-])cc2)CC1` the value was -45.8%; for `COc1ccc(NS(=O)(=O)c2cccs2)cc1S(=O)(=O)N1CCOCC1`, 14.7%. Consider `O=C(O)CCn1cc(C=C2C(=O)NC(=O)NC2=O)c(-c2cc3ccccc3oc2=O)n1`, for which the “hERG current change (%, negative = inhibition) at 1uM” value is 20.6%.

Take `COc1cccc(-c2nnc(-c3ccco3)o2)c1`: the “hERG current change (%, negative = inhibition) at 1uM” value was found to be 14.6%. Consider `CCc1ccc2[nH]c(=O)c(CN(CCN(CC)CC)C(=O)Nc3ccccc3OC)cc2c1`, for which the “hERG current change (%, negative = inhibition) at 1uM” value is on record as -50.7%. `CCN(CC)CCCNC(=O)c1cn(C)c2ccc(S(=O)(=O)N(C)C3CCCCC3)cc2c1=O`: the “hERG current change (%, negative = inhibition) at 1uM” value amounted to 12.2%.

For `CC(C)CCN1CCN(CCCc2ccccc2)CC1CCO` (stereo not drawn), the “hERG current change (%, negative = inhibition) at 1uM” value was -1.8%. For `Cc1ccc(-n2nnnc2SCC(=O)Nc2ccccc2-c2ccccc2)cc1C` the value was 2.73%. On to `O=C(NCc1ccc(Cl)cc1)C(=O)NCC1OCCN1C(=O)c1cccs1` (stereo not drawn), for which the “hERG current change (%, negative = inhibition) at 1uM” value is 3.06%. For `CCOC(=O)C1=C(C)NC(C)=C(C(=O)OCC)C1c1ccc(Br)o1`, the “hERG current change (%, negative = inhibition) at 1uM” value stood at 9.3%.

Turning to `O=C(Nc1ccccc1)c1cc(S(=O)(=O)N2CCCCC2)ccc1N1CCOCC1`, the “hERG current change (%, negative = inhibition) at 1uM” value is on record as 12.6%.

Consider `Cc1cc(C(=O)N2CCN(c3ccc([N+](=O)[O-])cc3)CC2)co1`, for which the “hERG current change (%, negative = inhibition) at 1uM” value is given as -64.7%. `Cc1ccc(CSCc2ccc(C(=O)NCCCN3CCOCC3)o2)cc1`: the “hERG current change (%, negative = inhibition) at 1uM” value is listed as -21.2%. As for `OCCOc1cccc(CN2CCC(CO)(CCOc3ccccc3)CC2)c1`, the “hERG current change (%, negative = inhibition) at 1uM” value is recorded as -2.72%. Consider `CCCCC(O)(CCN1CCOCC1)c1ccc(Cl)cc1.Cl` (stereo not drawn), for which the “hERG current change (%, negative = inhibition) at 1uM” value is reported as -51.3%. For `CN(CC(=O)Nc1cccc(F)c1)C(=O)c1ccccc1Sc1ccccc1C#N` the value was -8.06%; for `COC(=O)c1cccc(NC(=O)c2ccc(S(=O)(=O)N3CCN(C)CC3)cc2)c1`, 16.5%. On to `Br.N=c1n(CCN2CCCCC2)c2ccccc2n1CC(=O)c1ccc(Cl)c(Cl)c1`, for which the “hERG current change (%, negative = inhibition) at 1uM” value amounted to -14.7%. As to `Cc1cccc(NC(=O)CN2CCN(C(=O)c3cncn3-c3ccc(F)cc3)CC2)c1C`, the “hERG current change (%, negative = inhibition) at 1uM” value turned out to be -22.2%. As to `Cn1c(SCC(=O)NC(=O)Nc2ccccc2)nnc1-c1ccncc1`, the “hERG current change (%, negative = inhibition) at 1uM” value turned out to be 9.09%.

As to `O=C(c1ccco1)N1CCN(C(=O)C2CC(c3ccccc3F)=NO2)CC1` (stereo not drawn), the “hERG current change (%, negative = inhibition) at 1uM” value was 3.75%. `COc1ccc(C(=O)NC2CC2)cc1OC1CCN(Cc2ccc(SC)cc2)CC1`: the “hERG current change (%, negative = inhibition) at 1uM” value is on record as -96.9%.

As to `Cc1ccc(S(=O)(=O)N2CCOC2CNC(=O)C(=O)NCCCc2ccccc2)cc1` (stereo not drawn), the “hERG current change (%, negative = inhibition) at 1uM” value came out at 5.36%. Consider `COc1ccc(/C=C/CN2CCC(n3nccc3NC(=O)C3CCCC3)CC2)cc1`, for which the “hERG current change (%, negative = inhibition) at 1uM” value is reported as -92.1%.

As to `OCC1(Cc2ccc(F)cc2)CCCN(CCc2ccccc2)C1` (stereo not drawn), the “hERG current change (%, negative = inhibition) at 1uM” value is -0.0287%. For `CN1CCN(CC(=O)Nc2cccc([N+](=O)[O-])c2)CC1`, the “hERG current change (%, negative = inhibition) at 1uM” value was 5.95%. With `COc1ccc(NC(=O)CNC(c2ccccc2)c2ccccc2)cc1.O=C(O)C(=O)O`, the “hERG current change (%, negative = inhibition) at 1uM” value is 14.5%.

For the molecule `COC(=O)c1sccc1-n1cccc1C(=O)C(=O)N1CCCC1`, the “hERG current change (%, negative = inhibition) at 1uM” value was 6.84%. Take `CC(C)CNS(=O)(=O)c1ccc(NC(=O)Cn2nc(-c3ccc(F)cc3)ccc2=O)cc1`: the “hERG current change (%, negative = inhibition) at 1uM” value was found to be 7.17%. As for `C[C@@H](CN1C2=NC[C@H](Cc3ccc(O)cc3)N2C[C@H]1Cc1ccc(O)cc1)NC(=O)CCC1CCCCC1`, the “hERG current change (%, negative = inhibition) at 1uM” value is reported as 12.5%. Turning to `O=C1c2ccccc2C(=O)C1c1ccnc2ccccc12`, the “hERG current change (%, negative = inhibition) at 1uM” value is given as 11.7%. Consider `O=C(c1ccc(Cl)cc1)c1cc([N+](=O)[O-])ccc1N1CCOCC1`, for which the “hERG current change (%, negative = inhibition) at 1uM” value worked out at 10.3%.

As for `O=C(CSc1nnnn1-c1ccccc1)NCC1(N2CCCCC2)CCCCC1`, the “hERG current change (%, negative = inhibition) at 1uM” value turned out to be -23.9%. Consider `COc1cc(C2C(C#N)=C(N)Oc3cc(C)oc(=O)c32)cc(OC)c1OC` (stereo not drawn), for which the “hERG current change (%, negative = inhibition) at 1uM” value is listed as 20.5%. Consider `COc1ccc(OCCNC(=O)/C=C/c2ccc([N+](=O)[O-])cc2)cc1`, for which the “hERG current change (%, negative = inhibition) at 1uM” value is recorded as -59.9%.

In the case of `CCOC(=O)C1(CCOc2ccccc2)CCN(Cc2ccc(C)o2)CC1`, the “hERG current change (%, negative = inhibition) at 1uM” value was -32.8%.
